Records with an inconclusive call do not appear. Activity calls are given as the source filed them. Calls come from the whole dose curve; as a rule, active = well fitted inhibition curve with a large enough effect in the repeat runs; inconclusive = weak or mixed curves; inactive = flat fitted curve, though single readings scatter.
Each compound was assayed against Cytochrome P450 2D6 (Homo sapiens) (UniProt P10635) (assay: Cytochrome P450 family 2 subfamily D member 6 (CYP2D6) small molecule antagonists: luciferase biochemical (cell-free) qHTS assay (AID 1645840; note: nearly all actives have a fitted effect of over 55% in size)). Settings: P450-Glo CYP2D6 enzyme, luciferin luminescence, 1 h; series mostly up to 57.4 µM; activity change, negative = inhibition: at the top concentration.
Chain of Cytochrome P450 2D6 (Homo sapiens) (P10635 whole entry, looked up): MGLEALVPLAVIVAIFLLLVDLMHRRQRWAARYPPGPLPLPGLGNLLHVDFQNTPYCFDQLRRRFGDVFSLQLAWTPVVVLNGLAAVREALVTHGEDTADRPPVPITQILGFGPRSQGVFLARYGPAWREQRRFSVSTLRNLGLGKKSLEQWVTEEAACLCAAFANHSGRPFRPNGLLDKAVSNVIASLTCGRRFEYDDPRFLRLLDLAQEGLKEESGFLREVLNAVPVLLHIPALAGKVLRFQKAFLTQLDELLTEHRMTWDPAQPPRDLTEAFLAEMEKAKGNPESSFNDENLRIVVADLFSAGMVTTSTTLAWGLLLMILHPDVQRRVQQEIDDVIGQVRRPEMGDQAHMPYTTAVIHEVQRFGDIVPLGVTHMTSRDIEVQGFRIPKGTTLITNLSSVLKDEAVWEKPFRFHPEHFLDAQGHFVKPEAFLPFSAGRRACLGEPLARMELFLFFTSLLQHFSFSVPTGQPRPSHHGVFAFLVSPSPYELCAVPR
Outline: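 P450-Glo CYP2D6 system: proluciferin substrate converted by enzyme to luciferin, read by luminescence proportional to activity. Enzyme-substrate mix with compound 10 min at room temperature, then NADPH regeneration 1 h before detection reagent.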
% is set by controls: 0 for no effect and ±100 for the full control effect; potency is the fitted concentration of half-maximal effect.

SMILES | activity change, negative = inhibition | Potency
CCC1C(=O)N(C)c2cnc(Nc3ccc(C(=O)NC4CCN(C)CC4)cc3OC)nc2N1C1CCCC1 (centres undefined) | -18.6% (inactive) | –
COc1nc2ccc(Br)cc2cc1[C@@H](c1ccccc1)[C@@](O)(CCN(C)C)c1cccc2ccccc12 | – | 7.56 µM (active)
CN[C@H]1CC[C@@H](c2ccc(Cl)c(Cl)c2)c2ccccc21 | – | 2.19 µM (active)
N#Cc1ccc(Nc2nc(-c3ccc(O)cc3O)cs2)cc1C(F)(F)F | – | 5.35 µM (active)

Reference: PubChem BioAssay (NCATS)
